# Reference: PubChem BioAssay (EPA / NIEHS)
# The source made the active and inactive calls. Rule for the calls: active = hit-call score of the fitted dose curve at least 0.9, where 1 is the maximum; inactive = score below 0.9.
# Legend:
# Settings in all cases: mRNA level, 48 h; actives raise or lower the signal
# [1] = read-out: 3-Hydroxy-3-Methylglutaryl-CoA Synthase 2 (HMGCS2), HMGCS2 (gene 3158); experiment: LTEA_HepaRG_HMGCS2: Life Technologies and Expression Analysis (LTEA) Assay for 3-Hydroxy-3-Methylglutaryl-CoA Synthase 2 (HMGCS2) using HepaRG (AID 2283504)
# In short: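 Human HepaRG cells in serum-free induction medium were exposed in duplicate for 48 h to 8-point half-log series from 100 uM top in 0.5% DMSO. HMGCS2 mRNA measured by TaqMan qRT-PCR, normalised to ACTB, GAPDH, POLR2A; bidirectional fit versus DMSO.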
# HGF (gene 3082) = experiment: LTEA_HepaRG_HGF: Life Technologies and Expression Analysis (LTEA) Assay for Hepatocyte Growth Facto (HGF) using HepaRG (AID 2283505)
# In short: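 Differentiated HepaRG cells in serum-free induction medium exposed 48 h in duplicate, 8 half-log concentrations from 100 uM in 0.5% DMSO. HGF mRNA by qRT-PCR, normalised to ACTB, GAPDH, POLR2A; bidirectional fitting.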
# [2] = read-out: Insulin Like Growth Factor 1 (IGF1), IGF1 (gene 3479); experiment: LTEA_HepaRG_IGF1: Life Technologies and Expression Analysis (LTEA) Assay for Insulin Like Growth Factor 1 (IGF1) using HepaRG (AID 2283506)
# In short: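 Using human HepaRG liver cells, IGF1 transcript induction or suppression is measured 48 h after dosing across eight concentrations capped at 100 uM. Values derive from bidirectional concentration-response fitting with DMSO as baseline.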
# [3] = read-out: Intercellular Adhesion Molecule 1 (ICAM1), ICAM1 (gene 3383); experiment: LTEA_HepaRG_ICAM1: Life Technologies and Expression Analysis (LTEA) Assay for Intercellular Adhesion Molecule 1 (ICAM1) using HepaRG (AID 2283507)
# In short: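 Differentiated human HepaRG cells in serum-free induction medium exposed 48 h in duplicate to 8 half-log concentrations (top 100 uM, 0.5% DMSO). ICAM1 mRNA quantified by TaqMan qRT-PCR, normalized to ACTB, GAPDH and POLR2A; bidirectional fitting versus DMSO.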
# [4] = read-out: Insulin-like growth factor-binding protein 1 (IGFBP1), IGFBP1 (gene 3484); experiment: LTEA_HepaRG_IGFBP1: Life Technologies and Expression Analysis (LTEA) Assay for Insulin-like growth factor-binding protein 1 (IGFBP1) using HepaRG (AID 2283508)
# In short: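 HepaRG cells, plated 48 h then switched to serum-free induction medium, exposed in duplicate for 48 h to 8-point half-log series from 100 uM in 0.5% DMSO. mRNA measured by qRT-PCR, normalized to ACTB/GAPDH/POLR2A; bidirectional fit versus DMSO.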
# [5] = read-out: Interleukin 6 (IL6), IL6 (gene 3569); experiment: LTEA_HepaRG_IL6: Life Technologies and Expression Analysis (LTEA) Assay for Interleukin 6 (IL6) using HepaRG (AID 2283509)
# In short: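 HepaRG, ~100,000 cells/well, 48 h pre-culture; serum-free induction medium; cmpd 8-pt half-log from 100 uM, 0.5% DMSO, duplicate, 48 h. Lysis in RLT, TaqMan qRT-PCR; gain or loss vs DMSO.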
# [6] = read-out: Interleukin 6 Receptor (IL6R), IL6R (gene 3570); experiment: LTEA_HepaRG_IL6R: Life Technologies and Expression Analysis (LTEA) Assay for Interleukin 6 Receptor (IL6R) using HepaRG (AID 2283510);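 for AC50: TaqMan qRT-PCR signal normalized to ACTB GAPDH and POLR2A housekeeping genes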
# In short: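 Concentration-response in human liver HepaRG cells: eight concentrations from 100 uM downward by half-logs, 48 h exposure, 0.5% DMSO vehicle. IL6R mRNA change measured by qRT-PCR and fitted in both directions relative to vehicle.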
# [7] = read-out: Potassium channel subfamily K member 1 (KCNK1), KCNK1 (gene 3775); experiment: LTEA_HepaRG_KCNK1: Life Technologies and Expression Analysis (LTEA) Assay for Potassium channel subfamily K member 1 (KCNK1) using HepaRG (AID 2283511)
# In short: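 Gain or loss of KCNK1 mRNA is the read-out, quantified by qRT-PCR against three housekeeping genes after 48 h chemical treatment of human HepaRG liver cells. Concentrations ran from 100 uM downward in half-log steps, vehicle 0.5% DMSO.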
# [8] = read-out: Keratin 19 (KRT19), KRT19 (gene 3880); experiment: LTEA_HepaRG_KRT19: Life Technologies and Expression Analysis (LTEA) Assay for Keratin 19 (KRT19) using HepaRG (AID 2283512)
# In short: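 Differentiated HepaRG cells in serum-free induction medium, exposed 48 h in duplicate to 8 half-log concentrations up to 100 uM in 0.5% DMSO. KRT19 mRNA by qRT-PCR, normalized to ACTB, GAPDH, POLR2A; bidirectional fit vs DMSO.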
# [9] = read-out: JUN Transcription Factor, JUN (gene 3725); experiment: LTEA_HepaRG_JUN: Life Technologies and Expression Analysis (LTEA) Assay for JUN Transcription Factor using HepaRG (AID 2283513)
# In short: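 Human HepaRG liver cells receive test chemicals in 0.5% DMSO for 48 h across an eight-point range topping at 100 uM. Expression changes in JUN are scored in both directions against the DMSO vehicle.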
# [10] = read-out: Lipase C (LIPC), LIPC (gene 3990); experiment: LTEA_HepaRG_LIPC: Life Technologies and Expression Analysis (LTEA) Assay for Lipase C (LIPC) using HepaRG (AID 2283514)
# In short: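 Read-out is LIPC transcript level by TaqMan qRT-PCR, normalized to three housekeeping genes, after 48 h chemical treatment of human HepaRG liver cells. Curves span eight concentrations topping at 100 uM; activity in either direction scored relative to 0.5% DMSO.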
# [11] = read-out: Lipoprotein lipase (LPL), LPL (gene 4023); experiment: LTEA_HepaRG_LPL: Life Technologies and Expression Analysis (LTEA) Assay for Lipoprotein lipase (LPL) using HepaRG (AID 2283515)
# In short: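 Read-out is LPL transcript level by qRT-PCR, normalized to three housekeeping genes and fitted bidirectionally against the DMSO control. Human HepaRG cells received chemicals for 48 h at up to 100 uM.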
# [12] = read-out: MicroRNA 122 (MIR122), gene 406906; experiment: LTEA_HepaRG_MIR122: Life Technologies and Expression Analysis (LTEA) Assay for MicroRNA 122 (MIR122) using HepaRG (AID 2283516); note: the transcript read is the microRNA miR-122
# In short: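 HepaRG, 48 h exposure, 8-pt half-log from 100 uM, 0.5% DMSO; TaqMan qRT-PCR; bidirectional fit vs DMSO.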
# [13] = read-out: matrix metalloproteinase-10 (MMP10), MMP10 (gene 4319); experiment: LTEA_HepaRG_MMP10: Life Technologies and Expression Analysis (LTEA) Assay for matrix metalloproteinase-10 (MMP10) using HepaRG (AID 2283517)
# In short: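 Gain or loss of MMP10 mRNA is fitted relative to the 0.5% DMSO vehicle. The human hepatic line HepaRG receives a 48-hour serum-free exposure, in duplicate, with a maximum concentration of 100 uM.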
# MYC, MYC (gene 4609) = experiment: LTEA_HepaRG_MYC: Life Technologies and Expression Analysis (LTEA) Assay for MYC using HepaRG (AID 2283518)
# In short: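 Differentiated HepaRG cells exposed 48 h in serum-free induction medium to 8 concentrations (top 100 uM, half-log steps; 0.5% DMSO), duplicate. MYC mRNA measured by Fluidigm qRT-PCR, normalized to ACTB, GAPDH, POLR2A; bidirectional fit versus DMSO.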
# [14] = read-out: matrix metalloproteinase-3 (MMP3), MMP3 (gene 4314); experiment: LTEA_HepaRG_MMP3: Life Technologies and Expression Analysis (LTEA) Assay for matrix metalloproteinase-3 (MMP3) using HepaRG (AID 2283519)
# In short: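 HepaRG, human; 48 h dosing, 8 conc. (max 100 uM, half-log), duplicate, 0.5% DMSO. Readout: MMP3 transcript by Fluidigm TaqMan qRT-PCR, ACTB/GAPDH/POLR2A-normalised. Gain or loss fitted vs DMSO.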
# [15] = read-out: Paternally Expressed 10 (PEG10), PEG10 (gene 23089); experiment: LTEA_HepaRG_PEG10: Life Technologies and Expression Analysis (LTEA) Assay for Paternally Expressed 10 (PEG10) using HepaRG (AID 2283520);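 for AC50: PEG10 transcript by qRT-PCR normalised to ACTB GAPDH and POLR2A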
# In short: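 Chemicals tested on HepaRG cells for 48 h, highest concentration 100 uM. PEG10 expression assessed by qRT-PCR relative to DMSO control.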
# [16] = read-out: Nuclear factor NF-kappa-B p105 subunit (Homo sapiens) (UniProt P19838); experiment: LTEA_HepaRG_NFKB1: Life Technologies and Expression Analysis (LTEA) Assay for Nuclear Factor Kappa B Subunit 1 (NFKB1) using HepaRG (AID 2283521)
# In short: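 Differentiated human HepaRG cells in serum-free induction medium with 0.5% DMSO were exposed for 48 h to eight half-log concentrations, top 100 uM, in duplicate. NFKB1 mRNA measured by Fluidigm TaqMan qRT-PCR, normalised to ACTB, GAPDH and POLR2A; bidirectional fit versus DMSO.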
# [17] = read-out: Protein phosphatase 2A (PPP2R4), PTPA (gene 5524); experiment: LTEA_HepaRG_PPP2R4: Life Technologies and Expression Analysis (LTEA) Assay for Protein phosphatase 2A (PPP2R4) using HepaRG (AID 2283522)
# In short: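 Gene-expression endpoint in HepaRG hepatic cells: 48 h treatment across eight half-log concentrations up to 100 uM in 0.5% DMSO. PPP2R4 mRNA by qRT-PCR, normalized to three endogenous control genes.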
# [18] = read-out: Phosphatase and tensin (PTEN), PTEN (gene 5728); experiment: LTEA_HepaRG_PTEN: Life Technologies and Expression Analysis (LTEA) Assay for Phosphatase and tensin (PTEN) using HepaRG (AID 2283523)
# In short: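 Read-out is PTEN transcript level by multiplexed TaqMan qRT-PCR after 48 h chemical treatment of human HepaRG cultures in serum-free induction medium. Concentrations spanned 100 uM downward in half-log steps, 0.5% DMSO throughout; activity fitted in both directions against vehicle.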
# Nuclear factor NF-kappa-B p105 subunit (Homo sapiens), sequence (P19838 whole entry, looked up): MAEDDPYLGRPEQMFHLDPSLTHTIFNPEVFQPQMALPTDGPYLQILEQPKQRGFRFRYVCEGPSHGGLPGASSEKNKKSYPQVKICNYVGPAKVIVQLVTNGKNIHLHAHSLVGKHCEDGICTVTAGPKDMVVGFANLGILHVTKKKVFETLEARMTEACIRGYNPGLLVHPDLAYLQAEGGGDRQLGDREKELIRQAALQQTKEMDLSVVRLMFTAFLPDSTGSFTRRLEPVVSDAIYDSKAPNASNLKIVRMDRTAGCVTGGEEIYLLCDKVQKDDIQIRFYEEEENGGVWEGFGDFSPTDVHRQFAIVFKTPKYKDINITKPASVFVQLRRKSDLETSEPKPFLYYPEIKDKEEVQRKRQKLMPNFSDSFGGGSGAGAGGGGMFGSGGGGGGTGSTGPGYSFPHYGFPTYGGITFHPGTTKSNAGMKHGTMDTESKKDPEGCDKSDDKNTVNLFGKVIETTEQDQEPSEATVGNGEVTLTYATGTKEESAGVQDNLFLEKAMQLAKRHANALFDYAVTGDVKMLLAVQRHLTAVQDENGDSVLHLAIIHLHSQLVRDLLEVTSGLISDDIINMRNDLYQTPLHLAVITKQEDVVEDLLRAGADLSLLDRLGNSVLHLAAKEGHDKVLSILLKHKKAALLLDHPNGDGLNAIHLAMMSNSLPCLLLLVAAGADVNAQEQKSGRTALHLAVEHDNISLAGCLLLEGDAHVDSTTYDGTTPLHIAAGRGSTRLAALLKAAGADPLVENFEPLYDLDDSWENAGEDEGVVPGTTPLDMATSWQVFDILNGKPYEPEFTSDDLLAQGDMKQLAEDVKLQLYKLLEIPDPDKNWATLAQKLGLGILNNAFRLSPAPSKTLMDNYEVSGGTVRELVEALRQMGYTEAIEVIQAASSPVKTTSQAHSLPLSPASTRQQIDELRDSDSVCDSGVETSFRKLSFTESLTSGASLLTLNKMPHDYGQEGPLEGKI
compound,measurement,setting,value
COc1cc2c(c(OC)c1OC)-c1ccc(OC)c(=O)cc1[C@@H](NC(C)=O)CC2,AC50,[1],286 nM (active)
same,outcome,HGF (gene 3082),inactive
same,AC50,[2],123 nM (active)
same,outcome,[3],inactive
same,AC50,[4],584 nM (active)
same,AC50,[5],144 nM (active)
same,AC50,[6],432 nM (active)
same,outcome,[7],inactive
same,outcome,[8],inactive
same,outcome,[9],inactive
same,AC50,[10],301 nM (active)
same,AC50,[11],96 nM (active)
same,AC50,[12],113 nM (active)
same,AC50,[13],14.7 nM (active)
same,AC50,"MYC, MYC (gene 4609)",144 nM (active)
same,AC50,[14],152 nM (active)
same,AC50,[15],112 nM (active)
same,outcome,[16],inactive
same,outcome,[17],inactive
same,outcome,[18],inactive
OCCOCCOCCO,outcome,[1],inactive
same,outcome,HGF (gene 3082),inactive
same,outcome,[2],inactive
same,outcome,[3],inactive
same,outcome,[4],inactive
same,outcome,[5],inactive
same,outcome,[6],inactive
same,outcome,[7],inactive
same,outcome,[8],inactive
same,outcome,[9],inactive
same,outcome,[10],inactive
same,outcome,[11],inactive
same,outcome,[12],inactive
same,outcome,[13],inactive
same,outcome,"MYC, MYC (gene 4609)",inactive
same,outcome,[14],inactive
same,outcome,[15],inactive
same,outcome,[16],inactive
same,outcome,[17],inactive
same,outcome,[18],inactive
CC(C)CCCCCCOC(=O)C1CCCCC1C(=O)OCCCCCCC(C)C (stereo not given),outcome,[1],inactive
same,outcome,HGF (gene 3082),inactive
same,outcome,[2],inactive
same,outcome,[3],inactive
same,outcome,[4],inactive
same,outcome,[5],inactive
same,outcome,[6],inactive
same,outcome,[7],inactive
same,outcome,[8],inactive
same,outcome,[9],inactive
same,outcome,[10],inactive
same,AC50,[11],9920 nM (active)
same,outcome,[12],inactive
same,outcome,[13],inactive
same,outcome,"MYC, MYC (gene 4609)",inactive
same,outcome,[14],inactive
same,outcome,[15],inactive
same,outcome,[16],inactive
same,outcome,[17],inactive
same,outcome,[18],inactive
CC(C)CC(C)O (stereo not given),outcome,[1],inactive
same,outcome,HGF (gene 3082),inactive
same,outcome,[2],inactive
same,outcome,[3],inactive
same,outcome,[4],inactive
same,outcome,[5],inactive
same,outcome,[6],inactive
same,outcome,[7],inactive
same,outcome,[8],inactive
same,outcome,[9],inactive
same,outcome,[10],inactive
same,outcome,[11],inactive
same,outcome,[12],inactive
same,outcome,[13],inactive
same,outcome,"MYC, MYC (gene 4609)",inactive
same,outcome,[14],inactive
same,outcome,[15],inactive
same,outcome,[16],inactive
same,outcome,[17],inactive
same,outcome,[18],inactive
OC(CCl)CCl,outcome,[1],inactive
same,outcome,HGF (gene 3082),inactive
same,outcome,[2],inactive
same,outcome,[3],inactive
same,outcome,[4],inactive
same,outcome,[5],inactive
same,outcome,[6],inactive
same,outcome,[7],inactive
same,outcome,[8],inactive
same,outcome,[9],inactive
same,outcome,[10],inactive
same,outcome,[11],inactive
same,outcome,[12],inactive
same,outcome,[13],inactive
same,outcome,"MYC, MYC (gene 4609)",inactive
same,outcome,[14],inactive
same,outcome,[15],inactive
same,outcome,[16],inactive
same,outcome,[17],inactive
same,outcome,[18],inactive
Cc1ccc(S(=O)(=O)NC(=O)NN2CCCCCC2)cc1,outcome,[1],inactive
same,outcome,HGF (gene 3082),inactive
same,outcome,[2],inactive
same,outcome,[3],inactive
same,outcome,[4],inactive
same,outcome,[5],inactive
same,outcome,[6],inactive
same,outcome,[7],inactive
same,outcome,[8],inactive
same,outcome,[9],inactive
same,outcome,[10],inactive
same,outcome,[11],inactive
same,outcome,[12],inactive
same,outcome,[13],inactive
same,outcome,"MYC, MYC (gene 4609)",inactive
same,outcome,[14],inactive
same,outcome,[15],inactive
same,outcome,[16],inactive
same,outcome,[17],inactive
same,outcome,[18],inactive
